# Experimental data from PubChem BioAssay AID2599 (Sanford-Burnham Center for Chemical Genomics, 2010).
# The campaign covered roughly 330,000 compounds. About 5,800 (1.8%) were called active. This excerpt belongs to a sample that is enriched for actives. A number with no mark means an inactive call.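 The calls were made as follows: active = inhibition above about 50% at the single tested dose (limit read from the data); inactive = the rest.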
# Target: Sentrin-specific protease 6 (Homo sapiens) (UniProt Q9GZR1)
# Sequence (Q9GZR1 628-1112 limits assumed): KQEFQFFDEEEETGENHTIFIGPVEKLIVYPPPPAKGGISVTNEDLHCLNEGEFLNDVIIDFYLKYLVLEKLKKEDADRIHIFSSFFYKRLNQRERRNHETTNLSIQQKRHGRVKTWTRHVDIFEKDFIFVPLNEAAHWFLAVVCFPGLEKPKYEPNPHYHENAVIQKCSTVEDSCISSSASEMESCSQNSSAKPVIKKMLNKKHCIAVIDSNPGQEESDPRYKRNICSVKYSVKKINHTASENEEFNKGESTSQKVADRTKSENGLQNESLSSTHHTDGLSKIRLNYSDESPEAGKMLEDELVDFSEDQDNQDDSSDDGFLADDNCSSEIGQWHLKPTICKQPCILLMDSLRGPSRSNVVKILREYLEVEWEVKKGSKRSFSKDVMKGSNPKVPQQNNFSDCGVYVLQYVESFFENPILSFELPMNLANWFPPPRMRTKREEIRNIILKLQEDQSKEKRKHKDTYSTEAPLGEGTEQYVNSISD
# Experiment: inhibition of human SENP6 catalytic domain – biochemical, luminescence, uHTS, primary screen (AID 2599);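 also: plate controls were DMSO wells with enzyme for no effect and DMSO wells lacking enzyme for full effect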
# Conditions: Recombinant SENP6 catalytic domain, aminoluciferin luminescence; at 10 µM; active compounds read high
row,SMILES,inhibition
1,CC(=O)Nc1ccc(/C=N/NC(=O)c2cccs2)cc1,58.1% (active)
2,CSCCC(NC(=O)c1ccco1)C(=O)NCCc1ccc(F)cc1 (stereo unspecified),5.31%
3,CC1CCCC(C)N1C(=O)COC(=O)COc1ccccc1C#N (stereo unspecified),-21.9%
4,O=C(Nc1ccc(NC(=O)c2ccco2)c(Cl)c1)c1cccc([N+](=O)[O-])c1,14.1%
5,O=C1COc2ccc(S(=O)(=O)Nc3ccc(OC(F)(F)F)cc3)cc2N1,-6.08%
6,CS(=O)(=O)n1nc(-c2ccco2)nc1N,12.1%
7,CC1(C)CC(=O)c2c(n(S(=O)(=O)c3ccccc3)c3ccc(NS(=O)(=O)c4ccccc4)cc23)C1,6.92%
8,C/C(=C\C(=O)c1cccnc1)Nc1ccc(C)c(C)c1,6.26%
9,CN(C)c1nnnn1-c1ccc(Cl)cc1,2.68%
10,O=C(Nc1cccnc1Cl)c1cc(-c2ccccc2O)on1,17.2%
11,Fc1cccc(Cl)c1COc1ccc(-c2nnco2)cc1,-29.1%
12,CC1CCC(NC(=O)CNC(=O)c2ccc3ccccc3c2)CC1 (stereo unspecified),-5.64%
13,COC(=O)c1ccc(Oc2nc(NC(C)C)nc(SC)n2)cc1,-13.9%
14,O=C(N/N=C/c1ccc([N+](=O)[O-])cc1)C(=O)N1CCCC1,-54.5%
15,COc1ccc(-c2csc(Nc3ccccn3)n2)cc1,81.9% (active)
16,O=C(O)c1ccc(/C=N/Nc2nc(N3CCCCC3)nc(N3CCCCC3)n2)cc1,-7.28%
17,Cc1coc2cc3oc(=O)c(CCC(=O)O)c(C)c3cc12,1.41%
18,O=C(Nc1ccc(-c2csc(Nc3cccc(C(F)(F)F)c3)n2)cc1)c1cccc(C(F)(F)F)c1,-9.78%
19,CCCc1cc(C(=O)Nc2ccc(C(=O)OC)cc2)cs1,-4.63%
20,COc1ccccc1NC(=O)c1c(Br)cnn1C,-0.608%
21,Cc1nn(C)c(C)c1NS(=O)(=O)c1ccc(OC(F)(F)F)cc1,5.85%
22,C/C(=C\C(=O)c1ccccc1)Nc1cccc(O)c1,57.9% (active)
23,COc1ccccc1OCC(=O)O/N=C(\N)c1ccccn1,13.8%
24,O=C(Nc1ccc2c(c1)OCCO2)c1ccoc1,-9.58%

row,SMILES,inhibition
1,COc1ccccc1-c1nnc(-c2ccc(F)cc2)o1,40.7%
2,Cc1noc(C)c1/C=N/Nc1ccc2ccccc2n1,-42.7%
3,CC(=O)Nc1ccc(S(=O)(=O)Nc2nc3n(n2)C(c2ccccc2)CC(=O)N3)cc1 (stereo unspecified),-18.6%
4,COc1ccc(Cl)cc1NS(=O)(=O)c1cccc(C(=O)NC2CCC(O)CC2)c1 (stereo unspecified),3.9%
5,O=C(c1cccc(S(=O)(=O)Nc2ccccc2Cl)c1)N1CCN(C(=O)c2ccco2)CC1,0.095%
6,Cc1ccnc2nc(C(=O)Nc3nnc(-c4ccccc4)o3)nn12,7.14%
7,CC(C)Sc1ncnc2c1cnn2-c1ccccc1,38.9%
8,Cc1ccc(NC(=O)CCOc2ccccc2)cc1S(=O)(=O)Nc1ccccc1Cl,1.1%
9,O=C(NC(=S)Nc1ccc(Br)cc1F)C1CCCCC1,-12.9%
10,O=C(NC1CCCCC1)c1cc(C2CC2)on1,-14.8%
11,CC(C)n1cnc2c(NCc3ccccc3)cc(N[C@@H](CO)Cc3ccccc3)cc21,75.8% (active)
12,O=C(Nc1ccn(Cc2ccccc2)n1)c1n[nH]c([N+](=O)[O-])c1Cl,98.2% (active)
13,COc1cc(C)nc(N2CCCC(C(=O)NCC(C)C)C2)n1 (stereo unspecified),-10.1%
14,COc1ccc2cc(C(=O)C3CCCN(C(=O)c4sc(C)nc4C)C3)ccc2c1 (stereo unspecified),-16.8%
15,C=CCOc1ccc(/C=N/NC(=O)C(C)Sc2ccccn2)cc1OCC (stereo unspecified),-0.571%
16,N/C(=N\OC(=O)c1cc(-c2ccccc2)nc2ccccc12)c1ccncc1,-23.3%
17,Cc1cccc(Nc2nc3c(S(=O)(=O)c4ccccc4)nnn3c3ccccc23)c1C,-2.12%
18,CCn1nccc1C(=O)Nc1ccc(Cl)c(Cl)c1,76.6% (active)
19,COc1ccc(N=C(C)c2sc3ccccc3c2O)cc1,82.8% (active)
20,Cc1cccc(/C=N/NC(=O)CNc2cccc3ccccc23)n1,78.3% (active)
21,CCOc1ccc(-c2nnc(-c3ccco3)o2)cc1,85% (active)
22,O=C(Nc1ccc2c(c1)OCCO2)C1CCCC1,15.1%
23,Cn1ncc(Br)c1C(=O)NCc1cccs1,-1.6%
24,COc1ccc(NC(=O)C2COc3ccccc3O2)cc1 (stereo unspecified),2.57%

row,SMILES,inhibition
1,O=C1c2ccccc2C(=O)N1CCC#Cc1ccc2cc(C3(O)CCCCC3)oc(=O)c2c1,-5.78%
2,Cc1ccc(C23CC4CC(CC(C(=O)NCC(=O)O)(C4)C2)C3)cc1,-30.4%
3,CC(=O)Nc1cccc(-c2csc(Nc3cccc(C)n3)n2)c1,91.9% (active)
4,O=C1N/C(=C/c2cccs2)C(=O)N1Cc1ccc(F)cc1,-6.09%
5,CC1CN(S(=O)(=O)c2cccc(C(F)(F)F)c2)CN1C(=O)N1CCOCC1 (stereo unspecified),-20.3%
6,Cc1[nH]n(C)c(=O)c1N=Nc1ccc(S(C)(=O)=O)cc1,-4.33%
7,CN(CCO)c1ccc(/C=N/Nc2nncc3ccccc23)cc1,96.7% (active)
8,CS(=O)(=O)N(CC(=O)NC1CCCC1)Cc1ccc(F)cc1,-6.07%
9,CC(=NCc1ccco1)C1=C(O)c2ccccc2C1=O,18.6%
10,COc1cccc(/C=C/c2ccc3ccccc3n2)c1OC(C)=O,14.1%
11,CCOC(=O)/C(C#N)=C/c1ccc(N2CCN(Cc3ccccc3)CC2)cc1,-1.35%
12,O=C(N/N=C\c1cc(Br)c(Br)o1)C1COc2ccccc2O1 (stereo unspecified),-7.15%
13,COc1ccc2c(c1OC)C(=O)OC2Nc1nc(-c2ccccc2)cs1 (stereo unspecified),-5.84%
14,CCCc1nc(N2CCN(C)CC2)c2sc(=S)n(-c3ccccc3)c2n1,8.07%
15,CC1CN(C(=S)Nc2cccc(F)c2)CC(C)O1 (stereo unspecified),15.9%
16,CC(=O)Nc1ccc(OC(=O)COc2ccc(Br)cc2)cc1,-9.28%
17,NC1=NN(c2cccc(C(=O)O)c2)C(=O)C1,3.51%
18,C#CCOCCOCCOCCNc1nc(N2CCN(C(=O)C([C@@H](C)CC)n3cc(C(N)COC(=O)C(F)(F)F)nn3)CC2)nc(N2CCN(C(=O)[C@H](CCCCN)n3cc(C(N)CC(C)C)nn3)CC2)n1 (stereo partly specified),-9.82%
19,Cc1ccc(S(=O)(=O)NCC(=O)N(CC(=O)NC2CCCCC2)Cc2ccco2)cc1,1.15%
20,c1ccc(C[C@H]2CNCCN2CCC23CC4CC(CC(C4)C2)C3)cc1,1.32%
21,COc1cccc(C(=O)c2cc3ccc(O)cc3oc2=O)c1,101% (active)
22,CC(C)C(=O)Nc1cccc(C(=O)Nc2ccc3c(c2)OCO3)c1,33.6%
23,Cc1noc(C)c1CSCC(=O)Nc1nc2ccc(Oc3ccccc3)cc2s1,14.7%
24,O=C(Nc1ccc(N2CCOCC2)cc1)c1cccc(S(=O)(=O)N2CCOCC2)c1,-0.135%

row,SMILES,inhibition
1,Clc1ccc(COn2c(-c3ccc(Cl)cc3Cl)nc3ncccc32)cc1,3.31%
2,Cc1ccc(NC(=O)CS(=O)CC(=O)N(c2ccccc2)C(C)C(=O)NC2CCCC2)cc1 (stereo unspecified),-5.91%
3,Nc1cccc(CCc2nc3ccccc3[nH]2)c1,-9.91%
4,Cc1cccc(C2=N/C(=C/c3cccs3)C(=O)O2)c1,9.27%
5,Cc1ccccc1NCC(=O)N/N=C\c1ccc([N+](=O)[O-])s1,44%
6,CCCCC(CC)C(=O)Nc1ccc(Cl)cn1 (stereo unspecified),0.311%
7,COc1ccc(/C=N/n2c(C)cc(C)cc2=O)cc1,-12.1%
8,CCOc1ccc(NC(=O)COc2ccc(S(=O)(=O)N3CCCC3)cc2)cc1,-19.8%
9,N/C(=N\OC(=O)CCC1CCCCC1)c1ccccn1,87.4% (active)
10,c1ccc2sc(NN=C3CCCC3)nc2c1,84.1% (active)
11,C/C(=N\NC(=O)c1ccoc1C)c1ccccc1O,56.4% (active)
12,Cc1c(Cl)cccc1NC(=O)NCCCN1CCCC1=O,2.62%
13,Oc1ccc(N=Cc2sc3ccccc3c2Cl)cc1,65.7% (active)
14,COc1ccc(OC)c(/C=C/C(=O)c2ccc3c(c2)OCO3)c1,-8.22%
15,Cc1onc(C(=O)Nc2ccc3c(c2)OCO3)c1[N+](=O)[O-],0.864%
16,Cc1c(C(=O)NNC(=O)c2ccncc2)oc2ccccc12,-3.56%
17,CCOc1ncccc1C(=O)N(C)CC(=O)Nc1ccc(F)cc1,-13.5%
18,COc1ccccc1CCNC(=O)CSc1nnc2ccc(-c3cccnc3)nn12,17%
19,O=C(Nc1ccc(NC(=O)c2ccc3c(c2)OCO3)cc1)c1cccc(Cl)c1,-11.5%
20,Cc1cccc(C)c1Nc1nnc(SCC(=O)Nc2sccc2C#N)s1,22.6%
21,O=C(O)Cc1ccc(NC(=O)Nc2cccc3ccccc23)cc1,-11.3%
22,COC(=O)c1scc(S(=O)(=O)C(C)(C)C)c1-n1cccc1,-3.91%
23,Nc1[nH][nH]c(=O)c1N=Nc1ccc2c(c1)OCO2,51.5% (active)
24,CCOC(=O)Cc1ncccc1C(=O)Nc1ccc(OC)cc1,10.7%
